# Test results reported in ChEMBL document CHEMBL4513216, “Probing the Open Global Health Chemical Diversity Library for Multistage-Active Starting Points for Next-Generation Antimalarials” (ACS Infect Dis, 2020).
# Screen size: about 68,000 compounds; about 2,700 (4%) showed an effect of 50% or more. For the sample, strong results were picked, then their nearest neighbours and some compounds at random.
# Tested on: Plasmodium berghei
# Assay: Screen against P. berghei liver stage (PbLuc), transformed with Luciferase, at 2uM
# Assay type: functional, HepG2
# Conditions: tested at 2 uM
row,Structure (SMILES),INHIBITION [%]
1,Cn1cc(N2CCC(NC(=O)c3c(F)cccc3Cl)C2=O)cn1 (stereo unspecified),50.98
2,CC(=O)N1Cc2ccccc2C[C@H]1C(=O)N(C)Cc1ccccn1,58.12
3,CCOc1ncnc2c1CCN(S(=O)(=O)c1ccccc1)CC2,55.07
4,Cc1cc(=O)c2cc(F)ccc2n1CC(=O)O,-30.92
5,Cc1cccc(N2CCN(C(=O)NC(C)c3nncn3C)CC2)c1C (stereo unspecified),38.76
6,CN(C)S(=O)(=O)N1CCCCCC1c1cc(-c2ccc(F)cc2)no1 (stereo unspecified),6.64
7,Cc1ccc(CN(CCCn2ccnc2)Cc2ccccc2O)s1,-43.99
8,CC(C)c1[nH]c2ncccc2c1CN1CCOCC1,68.53
9,COCc1ccccc1NC(=O)NC(C)c1ccc(C)o1 (stereo unspecified),53.19
10,CN(Cc1noc(C2CC2)n1)C1CCN(CCc2cccs2)C1 (stereo unspecified),30.88
11,CNC(=O)c1cccnc1NCc1ccc(Cn2cccn2)cc1,-6.29
12,OCCOCCNCC1(c2ccc(F)cc2)CCOC1 (stereo unspecified),-18.52
13,CC(C)(C)c1nc(CN2CCOC(Cn3cncn3)C2)cs1 (stereo unspecified),-5.09
14,COc1ccc(CN2CC[C@@H]3[C@H]2CCC(=O)N3c2cnn(C)c2)cc1,-41.29
15,COc1ccc(CNC(=O)c2ccc(Br)cn2)cc1,21.97
16,c1cnn(C2CN(Cc3nc(-c4ccsc4)no3)C2)c1,-5.2
17,CCc1ccc(C2CC(=O)Nc3c2c(=O)n(C)c2ncnn32)cc1 (stereo unspecified),56.21
18,COCCNC(=O)NC1(c2ccccc2F)CC1,54.49
19,NCc1cn(CC2CCCN(C(=O)NCCc3ccc(F)cc3)C2)nn1 (stereo unspecified),62.51
20,CC(C)(C)C(O)CCNC(=O)c1ccc(F)cc1Cl (stereo unspecified),-9.71
21,O=C(c1ccnc(-n2cnnc2)c1)N1CCCC2(CCNC2)C1 (stereo unspecified),7.67
22,CC[C@H]1CN(C(=O)c2cnc(CN3CCCC3)s2)CC[C@@]1(C)O,-47.18
23,c1cncc(N2CCO[C@H]3CN(CC4CCOC4)C[C@H]32)c1 (stereo partly specified),19.51
24,CCOC(=O)NC(CNC(=O)c1cn(C)cn1)CC(C)C (stereo unspecified),60.9
25,Cc1cc(C(F)(F)F)nc(CNc2cc(C)nc3cc(C)nn23)n1,-15.4
26,CN1CCCC(CCC(=O)N2CCc3sc(C(=O)N(C)C)cc3C2)C1 (stereo unspecified),74.44

row,Structure (SMILES),INHIBITION [%]
1,CC(C)c1ccc(-n2cc(O)c(C(=O)N3CCC(C(N)=O)CC3)n2)cc1,-40.06
2,N#Cc1ccc(SCCC(=O)O)cc1,1.8
3,Cc1ncsc1CCC(=O)NC1CCN(c2ccc(Cl)nn2)CC1,2.04
4,Cc1cc(CN(C)C(=O)NC2CCCC2)no1,29.12
5,CCC(O)CN1CCN(C(=O)c2cc(Cl)cc3cccnc23)CC1 (stereo unspecified),-28.58
6,O=C1CN([C@@H]2CC[C@@H](NS(=O)(=O)c3ccc(F)cc3)[C@H]2O)CCN1,22.95
7,Cc1cc(C(=O)NCCc2cn3nc(C)sc3n2)c(C)o1,55.66
8,Cc1noc([C@H]2C[C@H]3OCC[C@H]3N(Cc3ccncc3)C2)n1,29.81
9,O=C(c1cccnc1)N1CCC(Oc2cccc(C(F)(F)F)c2)CC1,45.82
10,CCCc1n[nH]c(=O)n1Cc1ccc(OC)cc1,-13.14
11,CCN1CCN(C)C2(CCN(Cc3ccsc3)CC2)C1=O,38.64
12,CC(=O)N1CC[C@H](c2nnc(Cc3c[nH]c4ccccc34)o2)C1,26.01
13,CCN(Cc1ccncc1)C(=O)C1COc2c(cccc2OC)C1 (stereo unspecified),57.75
14,Fc1cccc(N2CCc3ncnc(N4CCOCC4)c3CC2)c1,-7.49
15,CC(C)N1CCO[C@H]2CN(C(=O)c3ccsc3)C[C@H]21,65.32
16,Cc1ccc(C(=O)NCCN2CCOCC2)c(=O)[nH]1,-84.65
17,COc1cccc(-c2noc(-c3ccc(NCC4CC4)nc3)n2)c1OC,-57.64
18,Cc1cccc(C(=O)N2CCCC[C@]3(C)NC(=O)CCC[C@H]23)n1,49.48
19,COc1ccc2c(c1)C1(CCN(Cc3cnn(C)c3)CC1)N(C)CC2,21.14
20,Cc1nccn1CC1CCCN1S(=O)(=O)Cc1ccon1 (stereo unspecified),60.31
21,CO[C@H]1CCN(C(=O)c2cc(C)on2)[C@H]1Cc1ccncc1,-11.88
22,CO[C@H]1CCN(C(=O)c2cc(C)on2)C[C@@H]1Cc1ccccc1,59.5
23,COC(=O)c1sccc1NC(=O)C1CCCN1C(=O)c1ccco1 (stereo unspecified),-16.52
24,CCOCCCC(=O)Nc1ccc(OCc2noc(C3CC3)n2)cc1,18.09
25,Fc1ccc(CN2CCC3(CC2)CC(c2cccnc2)CO3)cc1 (stereo unspecified),-14.21
26,COc1cccc(OC2CN(C(=O)c3ccnc(OC)c3)C2)c1,6.85

row,Structure (SMILES),INHIBITION [%]
1,O=C(O)C1(Cc2ccc(F)cc2F)CCCN(Cc2ccncc2)C1 (stereo unspecified),43.57
2,Cc1cc(F)c(S(=O)(=O)N(C)CCn2cccn2)cc1F,50.03
3,Cc1nnc(C(C)NCC2(c3c(F)cccc3F)CCCC2)o1 (stereo unspecified),50.9
4,Cc1cccc2c1ccn2CCC(=O)O,4.39
5,CCN1CCC2(CC1)OCCN2C(=O)c1cc(Cl)c(OC)c(Cl)c1,19.62
6,Cc1nccn1CCN1C(=O)CC2(CCCC2)CC1=O,-50.2
7,C[C@@H]1CN(c2nc3c(cc2C(N)=O)CCC3)CC[C@@]1(O)C1CCC1,2.79
8,Cc1cc(CN2CCc3nc(-c4ccncc4)nc(O)c3CC2)c(C)s1,17.72
9,CCN(CC)C(=O)c1nc2c(s1)CCN(Cc1cccc(OC)c1)CC2,1.08
10,Cc1noc(C)c1C(=O)N1CCC(n2cccn2)CC1,61.52
11,COCc1nnc(-c2cccc(C(=O)OC(C)C)c2)o1,33.9
12,Cc1ccnn1CC(=O)N1CCN(C2CCc3ccccc3C2)CC1 (stereo unspecified),46.02
13,COc1ncc(CN(C)C(C)c2cccnc2)cn1 (stereo unspecified),40.8
14,O=c1[nH][nH]c2cn(-c3ccccc3)c(=O)n12,-73.41
15,O=C(N1CCCC1)N1CCc2onc(COc3cccnc3)c2C1,11.79
16,CN(C)C(=O)c1cccnc1SCc1ccccc1Cl,17.31
17,O=C([C@H]1C[C@H]2OCC[C@H]2N(Cc2ccoc2)C1)N1CCCCO1,21.77
18,Cc1cc(N2CCN(C3CCSCC3)CC2)n2nc(C)c(C)c2n1,39.51
19,CNC(=O)c1cccc(NCCOc2ccc(CC#N)cc2)c1C,34.46
20,Cn1cncc1CN1CCC2(CC1)COCCN(S(C)(=O)=O)C2,-38.72
21,O=C(Nc1ccccc1)C1CN(C(=O)c2cccs2)CC12CCOCC2 (stereo unspecified),-36.65
22,Cc1cc(C)n(C2CN(CC(O)c3ccc(C(F)(F)F)cc3)C2)n1 (stereo unspecified),56.02
23,COc1ccc(CNC(=O)N(Cc2ccc(F)cc2F)C2CC2)cn1,-67.07
24,CCc1nc(CN(C)C2CCN(CCNS(=O)(=O)CC)C2)no1 (stereo unspecified),20.71
25,COC(C)C(=O)NS(=O)(=O)c1cccc2cc(C)cnc12 (stereo unspecified),73.31
26,CCc1cc(NCCC(F)(F)F)nc(N2CCOCC2)n1,35.15

row,Structure (SMILES),INHIBITION [%]
1,COc1ccc(C(=O)C2CCCN(c3cnccn3)C2)c(C)c1 (stereo unspecified),16.87
2,CCNC(=O)[C@@H]1CCCN1C1(C(=O)NC)CCC1,10.65
3,CC(C)O[C@@H]1CC[C@H]2[C@H]1OCCN2C(=O)c1nn(C)c2ccccc12,-13.37
4,O[C@@H]1C[C@@H](c2nc(Cc3ccccc3)no2)N(Cc2ccc(F)cc2)C1,30.63
5,Cc1nccc(NCc2cncc3c2CCN(CC2CC2)C3)n1,25.86
6,CN1CCC2(CC1)CN(Cc1ccc(C3CCCCO3)o1)CCCN2C (stereo unspecified),-83.94
7,CC(NC(=O)CCn1cccn1)c1cccs1 (stereo unspecified),-38.35
8,Cc1cccc(COC[C@@H]2CC[C@H]3[C@H](CCN3Cc3ccco3)O2)n1,2.39
9,Cn1nc(Cn2cccc2)c2c1CN(Cc1ccsc1)C2,-6.88
10,Cc1ccc(-c2nc(CN3CCN(C(=O)C4CC4)CC3)cs2)o1,-21.93
11,CN(Cc1noc(C2CC2)n1)C1CCCN(c2cccnn2)C1 (stereo unspecified),-13.24
12,N#Cc1ccc(N2CCCN(CCCn3cncn3)CC2)cc1,-27.36
13,Cc1ccn(CCC(=O)NCCc2ccco2)n1,-0.14
14,Cc1n[nH]c(C2CN(CC(=O)NCCc3ccc(F)cc3)CCO2)n1 (stereo unspecified),5.47
15,Cn1cc(N2C(=O)CC[C@@H]3[C@H]2CCN3CCc2ccccc2)cn1,-18.2
16,Cc1nc2ccnn2c(C)c1CCC(=O)N1CCN(C2CC2)CC1,26.4
17,CC(=O)N1CC[C@H]2OCC[C@@]2(C(=O)NCCc2ccccn2)C1,7.55
18,COc1ccccc1C(=O)N(C)Cc1nnc2ccccn12,40.82
19,O=C1CC(c2ccc(O)cc2)c2c(n3ccsc3nc2=O)N1 (stereo unspecified),37.87
20,CC(=O)Nc1ccc(-n2cncn2)c(F)c1,8.5
21,COc1ccc(NC(C)=O)cc1OCc1cccnc1,5.44
22,O=C(NCCc1ccccc1)NCC(O)c1cccs1 (stereo unspecified),1.48
23,Cn1cnnc1SCC(=O)N1C[C@@H]2CC[C@H]1CN(Cc1cccnc1)C2,12.74
